Measurements from PubChem BioAssay.
The source made the active and inactive calls. Unless noted, how the calls were made is not given here.

What was measured:
[1] = system: Wnt5a (protein binding on small-molecule microarray); experiment: small molecules binding Wnt5a protein – biophysical, small-molecule microarray, 635/667 nm fluorescence, primary screen (AID 1142); conditions: 635 nm fluorescence, higher = more signal;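 further: fluorescence read at 667 nm with signal to noise per printed feature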
[2] = ATP-based viability of Huh7 replicon cells – cell-based, CellTiter-Glo luminescence, basal, 48 h, cytotoxicity control for HCV replication inhibitor project, primary screen (AID 1143); conditions: higher = more signal, called active from +8 up or from −8 down;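 further: Huh7 hepatoma cells carrying a hepatitis C replication reporter with no stimulus; test concentration not given here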
[3] = Pseudomonas biofilm growth suppression – PAO1 strain, BacTiter-Glo luminescence, LB-PBS, primary screen (AID 1144); conditions: P. aeruginosa PAO1 biofilm, 12 h, higher = more signal
[4] = basal CRE-LacZ reporter activity in PC12 – cell-based, unstimulated, primary screen (AID 1145); conditions: no forskolin, luminescence, 4.5 h, higher = more signal, called active from +8 up or from −8 down
[5] = forskolin-driven CRE-LacZ activity in PC12 – cell-based, CRE-LacZ reporter, forskolin-stimulated, primary screen (AID 1146); conditions: luminescence, 4.5 h, higher = more signal, called active from +8 up or from −8 down;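 further: PC12 cells with 6xCRE LacZ reporter stimulated by forskolin 10 µM; beta-galactosidase reporter signal reflecting CREB driven transcription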
[6] = target: Streptavidin (Streptomyces avidinii) (UniProt P22629); experiment: compounds binding control protein streptavidin – biophysical, small-molecule microarray, 635/667 nm fluorescence, artefact control for SMM compound annotation, primary screen (AID 1147); conditions: higher = more signal;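 further: signal reflects streptavidin binding to arrayed compounds as a control protein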
Streptavidin (Streptomyces avidinii), sequence (P22629 whole entry, looked up): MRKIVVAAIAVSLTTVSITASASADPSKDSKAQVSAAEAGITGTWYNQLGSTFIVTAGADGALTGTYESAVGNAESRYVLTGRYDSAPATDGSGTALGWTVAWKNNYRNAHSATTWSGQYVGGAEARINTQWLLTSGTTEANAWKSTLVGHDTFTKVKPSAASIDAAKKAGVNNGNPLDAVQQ

[7] = probe aInhba binding on compound microarray – biochemical, small-molecule microarray, 635/667 nm fluorescence, primary screen (AID 1148); conditions: higher = more signal;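 further: score merges 667nm spot fluorescence with signal-to-noise for antibody binding to printed compounds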
Torsin-1A (Homo sapiens) [8] = target: Torsin-1A (Homo sapiens) (UniProt O14656); experiment: TOR1A wild-type binding on microarray – cell lysate, small-molecule microarray, lysate, 635/667 nm, primary screen (AID 1149); conditions: COS7 hTOR1A-WT lysate, 635 nm fluorescence, higher = more signal
Torsin-1A (Homo sapiens), sequence (O14656 whole entry, looked up): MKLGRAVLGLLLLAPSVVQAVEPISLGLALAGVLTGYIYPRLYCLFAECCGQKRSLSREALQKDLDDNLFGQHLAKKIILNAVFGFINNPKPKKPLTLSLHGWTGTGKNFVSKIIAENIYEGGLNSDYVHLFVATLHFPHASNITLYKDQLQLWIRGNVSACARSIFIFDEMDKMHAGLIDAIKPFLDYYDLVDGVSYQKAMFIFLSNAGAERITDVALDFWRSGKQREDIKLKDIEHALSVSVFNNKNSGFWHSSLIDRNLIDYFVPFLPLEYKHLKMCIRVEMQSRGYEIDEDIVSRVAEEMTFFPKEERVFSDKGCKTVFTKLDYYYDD

Torsin-1A (Homo sapiens) [9] = target: Torsin-1A (Homo sapiens) (UniProt O14656); experiment: torsin A mutant lysate binding on microarrays – cell lysate, small-molecule microarray, COS7 lysate, 635/667 nm fluorescence, primary screen (AID 1150); conditions: COS7 hTOR1A mutant lysate, 635 nm fluorescence, higher = more signal;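 further: score pools 667 nm emission and signal to noise measuring lysate protein binding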
[10] = system: Sonic hedgehog protein (Shh); experiment: Sonic hedgehog microarray binding compounds – biochemical, small-molecule microarray, 635/667 nm fluorescence, primary screen (AID 1151); conditions: 635 nm fluorescence, higher = more signal;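 further: Shh protein binding to compounds spotted on small-molecule microarray slides; score combines spot fluorescence intensity with signal-to-noise across triplicate slides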

| SMILES | composite z-score [1] | z-score [2] | z-score [3] | z-score [4] | z-score [5] | composite z-score [6] | composite z-score [7] | composite z-score (Torsin-1A (Homo sapiens) [8]) | composite z-score (Torsin-1A (Homo sapiens) [9]) | composite z-score [10] |
| --- | --- | --- | --- | --- | --- | --- | --- | --- | --- | --- |
| COCCOC(=O)N1C(=O)[C@@]2(c3cc(C#CCCO)ccc31)[C@H](C(=O)N1CCc3cc(OC)c(OC)cc3C1)[C@H]1C(=O)O[C@H](c3ccccc3)[C@H](c3ccccc3)N1[C@@H]2c1ccc(O)cc1 | 0.304 | -0.173 (inactive) | -0.14 (inactive) | -0.815 (inactive) | -0.742 (inactive) | 0.25 | 0.132 | 0.73 | 0.538 | 0.918 |
| O=C1NC(=O)C2C1C=CC(C(O)c1cccc3ccccc13)N2Nc1ccccn1 (stereo not given) | 0.0051 | 0.697 (inactive) | -0.484 (inactive) | -0.522 (inactive) | -0.285 (inactive) | 0.278 | 0.185 | 0.16 | 0.231 | -0.516 |
| COC(=O)[C@@]1(Cc2ccc(OC)cc2)[C@H]2c3cc(C(=O)N(C)C)n(Cc4cccc5ccccc45)c3C[C@H]2CN1C(=O)c1ccccc1 | 1.44 | -4.45 (inactive) | -0.0601 (inactive) | 0.0075 (inactive) | 0.458 (inactive) | 0.697 | 0.943 | 0.817 | 1.14 | 0.659 |
| [N-]=[N+]=NCc1ccccc1[C@H]1OC(c2ccc(OCCCO)cc2)=N[C@@]1(Cc1ccccc1)C(=O)NCc1ccccc1 | 0.348 | -3.57 (inactive) | -0.862 (inactive) | -0.0108 (inactive) | -0.157 (inactive) | 1.15 | -0.466 | 0.247 | 0.714 | 0.144 |
| CN(C)CCCNC(=O)[C@@]1(C)c2ccccc2C(=O)N(Cc2cc(F)cc(C(F)(F)F)c2)[C@H]1c1ccc(CO)cc1 | -0.569 | -1.69 (inactive) | 1.25 (inactive) | -0.0888 (inactive) | 0.506 (inactive) | -0.432 | -0.179 | -1.2 | 0.301 | -0.335 |
| CCOC(=O)C[C@H]1[C@H](OC(=O)c2ccc(C(=O)c3ccccc3)cc2)[C@@H](NC(=O)c2ccc(-c3ccccc3)cc2)c2cc(OCCCO)ccc2N1C(=O)c1ccccc1 | 0.0074 | 0.294 (inactive) | 0.0763 (inactive) | 0.0035 (inactive) | -0.254 (inactive) | 1.11 | -0.128 | 0.117 | 0.311 | 1.08 |
| CC[C@@H]1C=C(C(=O)O)[C@H](c2ccco2)N1S(=O)(=O)c1ccc(C)cc1 | -0.291 | 0.433 (inactive) | -0.187 (inactive) | -0.518 (inactive) | 1.1 (inactive) | 0.402 | 0.0228 | -0.282 | 0.222 | 0.374 |
| CN1C(=O)C2C=CC(C(O)c3ccccc3)N(Nc3ccccc3)C2C1=O (stereo not given) | -0.244 | 0.658 (inactive) | -0.231 (inactive) | 0.626 (inactive) | -0.206 (inactive) | -0.0782 | -0.0195 | -1.5 | 0.254 | -1.58 |
| CCCCN1CC=CC23O[C@@H]4/C=C\CCC(C)OC(=O)C4[C@H]2C(=O)N(CCCCCO)[C@@H]3C1=O (stereo not given in full) | -0.612 | 0.0396 (inactive) | -0.398 (inactive) | 0.191 (inactive) | -0.0864 (inactive) | -1.24 | -0.246 | -1.6 | -1.78 | -0.0223 |
| COC(=O)[C@@]1(Cc2ccccc2)[C@H]2c3cc(C(=O)N4CCCC4)n(Cc4cccc5ccccc45)c3C[C@H]2CN1C(=O)c1ccccc1 | 1.67 | -2.97 (inactive) | 0.786 (inactive) | 1.73 (inactive) | 0.941 (inactive) | 2.82 | 1.52 | -0.0124 | 0.669 | -0.27 |
| COC(=O)[C@@]1(Cc2ccccc2)[C@H]2c3cc(C(=O)N4CCCC4)n(Cc4nc5ccccc5[nH]4)c3C[C@H]2CN1C(=O)c1ccccc1 | 0.0972 | -2.97 (inactive) | -0.509 (inactive) | 0.773 (inactive) | 1.46 (inactive) | 1.51 | 0.427 | 0.746 | 1.24 | -0.105 |
| Cc1ccc(S[C@]2(C(=O)NC(C)C)CC(=O)N(Cc3ccccc3Cl)[C@@H]2c2ccc(CO)cc2I)cc1 | -0.615 | -2.03 (inactive) | 0.248 (inactive) | -0.374 (inactive) | 2.53 (inactive) | -0.265 | -0.224 | -1.85 | -1.25 | -0.008 |
| COC(=O)[C@@]1(Cc2ccc(F)cc2)[C@H]2c3cc(C(=O)N4CCCC4)n(Cc4cc(C)n(C)n4)c3C[C@H]2CN1C(=O)c1ccccc1 | 0.639 | -2 (inactive) | -0.132 (inactive) | 0.583 (inactive) | 0.989 (inactive) | 1.65 | 0.32 | 0.0304 | 1.04 | -1.06 |
| COc1ccc(C(O)C2C=CC3C(=O)NC(=O)C3N2Nc2ccccn2)cc1 (stereo not given) | 0.273 | 1.06 (inactive) | -0.727 (inactive) | -0.329 (inactive) | -0.239 (inactive) | -0.0335 | 0.0659 | 0.21 | 0.353 | 0.3 |
| O=C1NCC(=O)N2[C@@H]1C[C@@H](C(=O)O)[C@H]2c1cccc(OCCO)c1 | 2.26 | -0.095 (inactive) | 4.41 (inactive) | 0.822 (inactive) | -0.393 (inactive) | 2.8 | 2.16 | 3.24 | 3.69 | 1.63 |
| CCOC(=O)C[C@H]1[C@H](OC(=O)Cc2ccc3c(c2)OCO3)[C@@H](NC(=O)c2ccc3ccccc3c2)c2cc(OCCCO)ccc2N1C(=O)c1ccccc1 | 0.0819 | -0.23 (inactive) | -0.784 (inactive) | 4.07 (inactive) | 0.005 (inactive) | 0.397 | 0.0184 | 0.0289 | 0.458 | 0.601 |
| CC(C)C[C@@H]1NC(=O)[C@H]2C[C@@H](C(=O)NCCCCCCN(C)C)[C@@H](c3ccc(O)cc3)N2C1=O | 0.836 | -0.29 (inactive) | -0.041 (inactive) | -0.398 (inactive) | 0.425 (inactive) | 0.189 | -0.147 | 1.47 | 1.52 | 1.97 |
| C=CCNC(=O)[C@@H]1[C@H]2C(=O)O[C@H](c3ccccc3)[C@H](c3ccccc3)N2[C@H](c2ccc(OCCO)cc2)[C@@]12C(=O)Nc1ccc(C#CCCO)cc12 | 0.847 | -0.625 (inactive) | -0.796 (inactive) | -0.141 (inactive) | -0.118 (inactive) | 1.6 | 1.15 | 1.26 | 1.17 | 1.59 |
| O=C(NCc1ccccc1)[C@@H]1c2ccccc2C(=O)N(CC23CC4CC(CC(C4)C2)C3)[C@H]1c1ccc(CO)cc1 | 0.237 | -2 (inactive) | 0.196 (inactive) | -0.439 (inactive) | 0.707 (inactive) | 0.467 | -0.377 | 0.239 | 0.654 | 1.83 |
| O=C1OCCC/C=C\[C@H]2OC34C=CCN(c5ccc6ccccc6c5)C(=O)[C@H]3N(CCCCCCO)C(=O)[C@@H]4C12 (stereo not given in full) | -0.694 | 0.117 (inactive) | -1.7 (inactive) | 0.61 (inactive) | -0.677 (inactive) | -1.1 | -0.128 | -1.12 | -1.2 | -0.0305 |
| CCCCCN1CC=CC23O[C@@H]4/C=C\CCCOC(=O)C4[C@H]2C(=O)N(CCCO)[C@@H]3C1=O (stereo not given in full) | 0.132 | 0.37 (inactive) | -1.17 (inactive) | -0.619 (inactive) | -0.812 (inactive) | -0.413 | -0.233 | 2.02 | 2.27 | -0.163 |
| O=C1C2C=CC(C(O)C(c3ccccc3)c3ccccc3)N(n3cnnc3)C2C(=O)N1Cc1ccccc1 (stereo not given) | 0.159 | -0.0706 (inactive) | 0.738 (inactive) | 0.182 (inactive) | 0.202 (inactive) | 1.12 | 0.057 | 0.0613 | 0.142 | -0.0479 |
| O=C1c2ccccc2[C@@]2(Cc3ccccc3N(CCN3CCOCC3)C2=O)[C@H](c2ccc(CO)cc2)N1Cc1ccccc1 | -0.465 | -1.24 (inactive) | -1.33 (inactive) | 0.208 (inactive) | -0.297 (inactive) | -0.383 | -0.231 | 0.437 | 0.456 | -0.613 |
| CN1C(=O)C2C=CC(C(O)c3ccc(I)cc3)N(N3CCCCC3)C2C1=O (stereo not given) | 0.512 | -0.394 (inactive) | 0.175 (inactive) | 0.246 (inactive) | 0.818 (inactive) | 1.42 | 0.303 | 0.702 | 1.6 | 0.624 |
| C=CC[C@@]1(C(=O)N(C)C)N=C(c2ccc(OCCCO)cc2)O[C@@H]1c1ccccc1N=[N+]=[N-] | 0.554 | -2.25 (inactive) | 0.557 (inactive) | 0.227 (inactive) | -0.825 (inactive) | 1.28 | 0.274 | 0.722 | 1.03 | 0.264 |
| O=C1OCCC/C=C\[C@H]2OC34C=CCN(Cn5nnc6ccccc65)C(=O)[C@H]3N(CCCCCCO)C(=O)[C@@H]4C12 (stereo not given in full) | -0.35 | -0.599 (inactive) | -2.19 (inactive) | -1.17 (inactive) | -0.729 (inactive) | -1.08 | -0.214 | 1.27 | 1.43 | 0.326 |
| COC(=O)[C@@]1(Cc2ccc(F)cc2)[C@H]2c3cc(C(=O)N(C)C)n(Cc4ccc(S(C)(=O)=O)cc4)c3C[C@H]2CN1C(=O)c1ccccc1 | 0.0577 | -0.845 (inactive) | -0.65 (inactive) | 0.766 (inactive) | -0.428 (inactive) | 1.02 | 0.266 | 0.33 | 0.0685 | -0.447 |
| COc1ccc(C(O)C2C=CC3C(=O)N(C)C(=O)C3N2N2CCCCC2)c2ccccc12 (stereo not given) | 0.533 | 0.221 (inactive) | 0.28 (inactive) | 1.39 (inactive) | 0.426 (inactive) | 1.25 | 0.111 | 0.466 | 0.66 | -0.474 |
| NCCCCCNC(=O)[C@@H]1C[C@@H]2C(=O)N[C@@H](Cc3ccccc3)C(=O)N2[C@@H]1c1cccc(OCCO)c1 | 0.0984 | 0.213 (inactive) | 0.205 (inactive) | 0.415 (inactive) | 0.201 (inactive) | 0.44 | -0.182 | 0.89 | 0.373 | 0.867 |
